# VACV mCherry inh: vaccinia inhibition (mCherry reporter). AID 720579. Vaccinia virus mCherry reporter infection, fluorescence. hit rate 0.63% among 310,000. Potency, µM (series often up to 36.5 µM), actives largely listed as inhibitors; calls by dose curve; tested in A549 cells; note: nearly all actives have a fitted effect of over 35% in size
# Pf growth 96h: inhibits malaria parasite growth, 96 h; AID 504834; hit rate 6.9% among 320,000; Potency, µM (doses to about 28.7 µM), hits mostly inhibitors; P. falciparum luciferase reporter growth, 96 h
#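 Infected RBCs, 2% Hct / 0.05% parasitemia final; luciferase-reporter P. falciparum; cpd 96 h, 37 C, 5% CO2; luciferase detection reagent; luminescence.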
# Vaccinia Venus: inhibitors of vaccinia virus (Venus reporter). Vaccinia virus Venus reporter expression, fluorescence. Potency, µM (top dose mostly 36.5 µM), most hits filed as inhibitors. hit rate 0.46% among 330,000; calls by dose curve; tested in A549 cells; note: nearly all actives have a fitted effect of over 30% in size
# AMA1-RON2 inh: AMA1-RON2 (P. falciparum) interaction inhibition; AlphaScreen AMA1-biotinylated RON2 peptide binding; Potency, µM (doses to about 58.2 µM), most hits filed as inhibitors; hit rate 0.2% among 360,000; AID 720542; note: nearly all actives have a fitted effect of over 45% in size
#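 AMA1 (3D7) with his tag at 25 nM final met compounds first, then biotinylated RON2 peptide at 25 nM; detection used donor plus acceptor beads, 10 µg/mL apiece, read by AlphaScreen after 30 min at room temperature.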
# Pf growth 48h: P. falciparum growth inhibition at 48 hours (one generation); P. falciparum luciferase growth in erythrocytes, 48 h; Potency, µM (doses to about 28.7 µM), usual class: inhibitors; hit rate 5.9% among 310,000; AID 504832
#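 First compound was added to culture medium, then infected red cells at 0.1% parasitemia and 2% hematocrit (final). After incubation at 37 C under 5% CO2, luciferase detection reagent was dispensed and light output recorded.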
# Hits are given with their value; – = inactive; ? = inconclusive; · = not tested or not shown; [ ] = remark or other dose. Only some compounds are listed: those with a hit (about 8.7% of all), similar ones and a draw of the others. Unless noted, calls come from the whole dose curve; as a rule, active = well fitted curve in the direction sought with a large enough effect; inconclusive = small, poorly fitted or top-dose-only effect, or another doubt; inactive = no such curve, though single readings can be large; an effect the other way counts as inactive or inconclusive.
SMILES,VACV mCherry inh,Pf growth 96h,Vaccinia Venus,AMA1-RON2 inh,Pf growth 48h
Cc1c(C(=O)N2CC[C@@H]3CCCC[C@H]3C2)sc2ncnc(NCCc3ccccn3)c12,–,·,–,·,·
Cc1cccn2c(=O)c(C=C(C#N)C#N)c(N3CCN(C)CC3)nc12,–,7.38µM,–,–,–
CCc1ccc(NC(=O)CSc2nc3n[nH]c(C)c3c(=N)n2-c2cccc(OC)c2)cc1,·,?,·,–,?
COc1ccc(C(c2nnnn2Cc2ccccc2)N2CCN(c3nc4ccccc4s3)CC2)cc1 (stereo unspecified),·,·,–,–,5.22µM
CC[n+]1cc(-c2ccccc2)nc(N2CCOCC2)n1,–,–,–,–,2.3µM
Oc1ccc(CNCc2ccc3c(c2)OCO3)c2cccnc12,·,?,·,·,8.28µM
CCc1ccccc1NC(=O)Cn1c(=O)ccc2cc(S(=O)(=O)N3CCC(C)CC3)ccc21,–,·,–,·,·
Cc1occc1C(=O)N1CCN(c2ccc([N+](=O)[O-])cc2)CC1,·,?,·,–,–
COc1ccc(-c2csc(NC(=O)c3ccc(OCC(=O)N4CCOCC4)c(OC)c3)n2)cc1OC,?,?,?,–,9.3µM
CCOC(=O)c1oc2cc(O)c(CC)cc2c(=O)c1-c1cscn1,–,–,–,–,–
CC(C)c1ccc(S(=O)(=O)N2CCN(C(=O)n3ccnc3)CC2)cc1,·,5.2µM,·,–,?
N#Cc1c(-c2ccco2)c2c([nH]c1=S)CCCC2,·,10µM,–,–,–
CCOC(=O)c1c(-c2ccc(C)o2)csc1NC(=O)CSc1nncs1,–,–,–,–,10µM
COc1ccc(CNC(=O)C(=O)NCC(c2cccs2)S(=O)(=O)c2cccs2)cc1 (stereo unspecified),–,·,–,·,·
COc1cc(C(=O)Nc2cc(C)c(OCC(=O)N3CCOCC3)c(C)c2)cc(OC)c1OC,·,13µM,–,–,?
Cc1nc(N2CCN(C)CC2)c2sc(=S)n(-c3ccccc3)c2n1,–,–,–,–,–
COc1cccc(-c2ccnc(-n3ncc(C(=O)NCC(C)(C)CN(C)C)c3C)n2)c1,–,·,–,·,·
CCc1ccc(NC(=O)C2CCN(C(=O)N3CC(CC)Oc4ccccc43)CC2)cc1 (stereo unspecified),–,·,–,·,·
CCn1c(SCC(=O)c2c[nH]c3ccccc23)nc2cc(S(=O)(=O)N3CCOCC3)ccc21,–,2.3µM,–,–,9.3µM
CC(C)CC(=O)Nc1ccc(C(=O)COc2ccc(-c3nnco3)cc2)cc1,–,2.1µM,–,–,?
COc1cc([N+](=O)[O-])c2ncsc2c1,–,–,–,–,–
COCc1cc(C)nc(SCC(=O)NCc2ccco2)c1C#N,·,9.28µM,·,–,–
CCN(c1cccc(C)c1)S(=O)(=O)c1ccc2[nH]cc(C(=O)NCCCOC)c(=O)c2c1,–,·,–,·,·
COc1cc(C2c3[nH]c4ccccc4c3C[C@@H]3C(=O)N(Cc4ccco4)CC(=O)N23)cc(OC)c1OC (stereo partly specified),?,3.7µM,?,–,2.3µM
O=C(NNC(=S)Nc1ccc(Cl)cc1Cl)c1ccncc1,–,4.15µM,–,–,–
SMILES,VACV mCherry inh,Pf growth 96h,Vaccinia Venus,AMA1-RON2 inh,Pf growth 48h
COCCN1CC(=O)N2C(c3cccc(OC)c3)c3[nH]c4ccccc4c3C[C@H]2C1=O (stereo partly specified),–,?,–,–,12µM
CCCCCCc1cc2cc(/C(N)=N/NC(=O)c3ccncc3)c(=O)oc2cc1O,–,–,–,–,3.3µM
CCN(CC)S(=O)(=O)c1ccc(/C(O)=C(\C#N)c2nc3ccccc3n2C)cc1,–,0.262µM,–,–,?
O=C(NC(Cc1ccccc1)C(=O)O)/C(=C/c1ccccc1)NC(=O)c1ccco1 (stereo unspecified),–,5.22µM,–,–,–
C=CCN(c1cccc(C(F)(F)F)c1)S(=O)(=O)c1cccc(C(=O)OCC(=O)NCCC)c1,–,13µM,–,–,?
CCc1c(C(=O)Nc2ccncc2)csc1C,·,?,·,–,8.3µM
COc1ccc(C(=O)C[n+]2ccc3c(c2)nc(-c2ccc(OC)cc2OC)n3C)cc1,–,4.1µM,–,–,12µM
O=c1cc(-c2ccc(F)cc2F)[nH]c2ccccc12,·,–,·,·,–
O=S(=O)(c1ccc(Cl)cc1)c1nnn2c1nc(NC1CCCCC1)c1sccc12,–,·,–,·,·
CCOc1ccc(C(C(=O)NC2CCCCC2)N(C(=O)c2ccccn2)c2cccnc2)cc1 (stereo unspecified),–,15µM,–,–,10µM
Cc1ccc(C(=O)N(Cc2cc3cccc(C)c3nc2N2CCC(O)CC2)C2CC2)cc1,–,·,–,·,·
CCN1CCN(Cc2c(O)ccc3c(=O)c(Oc4ccccc4Cl)c(C(F)(F)F)oc23)CC1,–,·,–,·,·
COc1ccc(-c2nc(CSCC(=O)NCCc3ccc(C)cc3)c(C)o2)cc1OC,–,·,–,·,·
CC(C)(C)c1ccc(O)c(CN2CCN(c3ccccc3)CC2)c1,·,–,·,–,2.1µM
Cc1ccc(C(=O)O/N=C2\CCSc3ccc(C)cc32)cc1,·,–,·,–,–
COCCCNC(=O)c1cnn(-c2ncc3c(n2)-c2ccccc2CCC3)c1C,–,·,–,·,·
CCOC(=O)c1c(C)[nH]c(C)c1S(=O)(=O)NCC(=O)Nc1cccc(C(F)(F)F)c1,–,·,–,·,·
CC(=O)Oc1ccccc1C(=O)C=Cc1cccc([N+](=O)[O-])c1,14.1µM,·,?,–,·
COc1ccc(C2=[N+](C)CCn3cccc32)c(OC)c1,?,1µM,–,–,2.1µM
C/C(=N\NC(=O)c1nn(C)c(C)c1Br)c1ccc(NC(=O)C2CCCC2)cc1,·,13µM,·,–,–
CN(C)c1ccc(-c2csc(C(O)c3ccccc3)n2)cc1 (stereo unspecified),–,·,–,25µM,·
COc1cccc(OC)c1C(=O)O/N=C(\N)c1ccncc1,?,12µM,–,–,?
O=C(Nc1ccccc1)c1cccc(C(=O)Nc2ccccc2)n1,–,?,–,–,–
Cn1c(=O)n(C)c2cc(NC(=O)c3ccc(F)cc3)c(Br)cc21,–,2.94µM,–,–,?
CCN(Cc1ccccc1)C1CCN(Cc2ccccc2)CC1,·,–,·,–,?
SMILES,VACV mCherry inh,Pf growth 96h,Vaccinia Venus,AMA1-RON2 inh,Pf growth 48h
CCN1CCN(C(c2cccc(OC)c2OC)c2nnnn2Cc2ccco2)CC1 (stereo unspecified),–,–,–,–,–
CCCCCCN(C(=O)CCCCCN1C(=O)NC(c2ccc(-c3ccccc3)cc2)C(C(=O)OCc2ccccc2)=C1C)C(C(=O)NCCCC)c1ccc(OCC(=O)OC)cc1 (stereo unspecified),·,4.7µM,·,·,?
Cc1ccc2cccc(NC(=O)COc3ccccc3Cl)c2n1,–,·,–,·,·
COc1ccccc1CCNC(=O)C1CCC(=O)N(Cc2ccccc2OC)C1 (stereo unspecified),–,–,–,–,–
Cc1ccc2c(c1)c1c(c(=O)n(Cc3ccccc3)c(=O)n1CC(=O)NCc1ccccc1Cl)n2C,–,·,–,·,·
COc1ccc(-c2ccc3ccccc3n2)cc1,–,–,–,–,–
